Source: ChEMBL document CHEMBL3988442, “University of Dundee, Small-Polar-MMV Screening Library” (2021)
The campaign covered roughly 48,000 compounds. About 13,000 (27%) showed an effect of 50% or more. This is one part of the list.

system: Wolbachia pipientis; assay: Anti-Wolbachia Cell-Based Screen; type: functional; parameters: scale not given: in the data most compounds retested in dose-response had high values; conditions: 5 µM

SMILES	Percent Effect [%]
CC(C)N1c2sc(-c3ccsc3)nc2CC1C(=O)NC1CCCC1 (centres undefined)	65.31
Cc1nnsc1C(=O)N(C)Cc1nc(-c2ccccn2)no1	-8.145
Cc1cc(CN(CCCO)c2ccccc2)on1	-3.081
NCC1Cc2cc(F)cc(-c3cnccn3)c2O1 (centres undefined)	-7.505
Cc1cccnc1CN1CCN(C(=O)c2ccn(C(C)(C)C)c2)CC1	140.1
CCc1ocnc1C(=O)N1CCN(c2nncc3ccccc23)CC1	-2.931
CCCC(C#N)NC(=O)CCCOc1cccc(C(C)=O)c1 (centres undefined)	17.87
CCOc1ccc(C#N)cc1NCC(=O)OC	115.5
COCCN1CCN(Cc2ccc(C(C)=O)cc2)[C@H]2CS(=O)(=O)C[C@H]21	-2.157
O=C(O)c1cc(S(=O)(=O)Nc2cnn(C3CCOCC3)c2)ccc1F	126.6
CC(C)C(=O)N1CCN(C(=O)c2cc(Cl)no2)[C@H]2CS(=O)(=O)C[C@H]21	-5.437
CN(C)C(=O)c1cccn1-c1ccc2c(c1)OCCO2	99.12
CN(C)c1nccnc1C1CCCN(c2cnccn2)C1 (centres undefined)	115.4
CCc1nc(CN2CCN(C(C)c3nc(C4CC4)no3)CC2)no1 (centres undefined)	112.7
O=c1n(Cc2ncccn2)nc(C2CCNCC2)n1-c1ccccc1	0.768
Cc1ncsc1C(=O)NC1CCN(Cc2ccc(C#N)cc2)CC1	-12.71
N#Cc1ccccc1N1CCCN(CC(=O)Nc2ccccc2Cl)CC1	11.85
COCCNC(=O)[C@@H]1CN(c2ncccn2)C[C@H]2OCC[C@H]21	-43.81
CCOCc1nc(CSc2ccncc2)n(C)n1	-5.223
COc1ccc(Oc2ncccc2C(N)=O)cc1CN1CCCC1	-15.13
Cc1c(NCc2ccc(C#N)cc2)cccc1S(=O)(=O)NC1CC1	-7.698
O=C1CCCc2nccc(-c3ccccc3)c21	-3.137
CCc1c(C)nn(CC(=O)NC(C)c2n[nH]c(C)n2)c1C (centres undefined)	2.562

SMILES	Percent Effect [%]
CCOc1ccc(C#N)cc1NCC(=O)NC1(C#N)CCCC1	87.98
CN(Cc1ccsc1)c1nc(-c2ccccn2)nc2c1CCNCC2	9.446
O=C(Cc1cccnc1)N1CCC2(CCN(CC3CCCCC3)C2)CC1.O=C(O)C(F)(F)F.O=C(O)C(F)(F)F	8.236
COCCc1noc(CN2CCCCC2Cn2cccn2)n1 (centres undefined)	100.4
O=C(C[S+]([O-])Cc1cccc(C(F)(F)F)c1)NC1CCCC1 (centres undefined)	-0.5467
O=C(c1ccncc1)N1CCC(O)(Cn2ccc3ccncc32)CC1	-4.152
Cc1csc(C2(NCc3nc(-c4ccco4)oc3C)CCCC2)n1	21.68
CN(Cc1cnn(C)c1)C(=O)C1COc2ccccc2C1 (centres undefined)	-7.691
CN(Cc1cccnc1)C[C@@H]1OC[C@H]2CN(C(=O)C3CC3)CC[C@H]21.O=C(O)C(F)(F)F.O=C(O)C(F)(F)F	-11.76
CCN(Cc1nccn1C)C(=O)c1ccc(NCC(C)C)nc1	-32.37
Cc1cn(Cc2ccc(F)c(F)c2)nc1N	106.9
O=C1CC(NS(=O)(=O)c2ccc(Br)cc2)CN1 (centres undefined)	151.1
COCc1nnn2c1CN(C(=O)c1c[nH]cn1)CCC2	-0.6058
CCCN(CC1COc2ccccc2O1)C(=O)C1=NN(C)C(=O)CC1 (centres undefined)	-3.876
Cn1cc(C(=O)N2CCCC2CCc2ccccc2)cn1 (centres undefined)	11.22
Cc1ccc(NC2CCN(C(=O)c3ccc(C#N)cc3)CC2)nn1	103.2
CN(Cc1cc(-c2cccnc2)no1)C(=O)[C@@H]1CSCN1C	-21.19
COCC(=O)NC1CC2(CCN(CCO)CC2)c2ccccc21.O=C(O)C(F)(F)F (centres undefined)	86.71
Cc1ccc2nc(C(=O)N3CC(n4nc(C)cc4C)C3)cn2c1	-3.622
O=C(Cc1cccs1)N1C[C@@H]2CC[C@H](C1)N(Cc1ccccn1)C2=O	15.92
OCc1c(Cl)ncn1-c1ccccc1	94.93
CC1CCCCN1CCN(C)C(=O)c1cc(CN2CCC(O)CC2)on1 (centres undefined)	0.4872
Cc1ccc(C)c(C(NC(=O)C2CC2)c2cccnc2)c1 (centres undefined)	-2.241

SMILES	Percent Effect [%]
O=C(c1ccccn1)N1CCc2c(nc(N3CCCC3)[nH]c2=O)C1	-8.561
CC(NC(=O)Nc1ccc(F)c(F)c1)c1nc[nH]n1 (centres undefined)	-17.28
O=C(Cn1cccnc1=O)NCc1cccnc1OCC(F)(F)F	2.082
COc1ccc(CC(=O)N2CC[C@@H]3CN(C)S(=O)(=O)[C@@H]3CC2)cc1	96.9
COc1cccc(Oc2nc(C)c(C(=O)O)s2)c1OC	116.8
CCn1cc(NC(=O)C2CCN(CC(=O)NC(C)(C)CC)CC2)cn1	91.29
Cc1cccc(C(=O)N2CCN(S(C)(=O)=O)[C@@H](C)C2)c1C	-0.07044
O=C(Nc1c(N2CCCC2)cccc1N1CCCC1)c1ccccn1	-1.766
Cc1cnn(CCC(=O)N2CCCC(c3cc(C(N)=O)[nH]n3)C2)c1 (centres undefined)	5.057
COc1cc(NC(=O)NC(C2CC2)C2CC2)ccc1N1CCOC1=O	-4.711
COc1cccc(CC(=O)N2CCC(c3ccn4nccc4n3)CC2)c1	113.7
Cc1nc(C)c(CC(=O)Nc2ncc(C)s2)c(=O)[nH]1	-6.358
O=c1oc(-c2ccc(F)cc2)nn1CCc1ccccn1	-9.185
Cc1ccc(-n2nnnc2C2(NCc3ccco3)CCCC2)cc1	2.087
Cc1nn(C)c(N(C)C)c1CNCc1ccccc1CN(C)C	13.98
CCn1c(CN2CCCN(C(=O)OC)CC2)nc2c(F)cccc21	-3.965
Cn1cc(CN2CC3(CCN(C(=O)c4ccoc4)C3)C2)cn1	3.005
CN1CCC/C1=N\S(=O)(=O)c1ccc(NC(=O)c2ccc(Cl)cc2)cc1	101.2
CC(C)NC(=O)[C@H]1C[C@@H]2[C@@H](C1)OCCN2Cc1ccco1.O=C(O)C(F)(F)F	1.513
COc1cc(OC)cc(C(=O)NCC(c2cccn2C)N2CCCC2)c1 (centres undefined)	93.86
O=C1CCC(=O)N1CCN1CCN(c2cc(F)ccc2F)CC1	-16.23
O=C(NC1CCS(=O)(=O)C1)c1cn(C2CC2)c(=O)c2ccccc12 (centres undefined)	92.4
Cc1c(-c2ccncc2)n[nH]c1NC(=O)CCOC(C)C	-12.27
